From PubChem BioAssay
Gal4-VP16 FLuc: Gal4-VP16 reporter inhibition counter-screen; Drosophila S2 Gal4-VP16 UAS-luciferase, luminescence, 20 h; Potency, µM (top dose mostly 53.6 µM), inactives show at the highest dose activity, negative = inhibition, actives largely listed as inhibitors; actives 3.5% (n = 310,000);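 also: Gal4-VP16 expression switched on by copper sulfate through the metallothionein promoter; nearly all actives have a fitted effect of over 50% in size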
Tau fibril FP: blocks human tau fibril formation measured by polarization. K18 P301L tau heparin fibrillization, Alexa594 FP, 6 h. Potency, µM (doses to about 57.7 µM), inactives show at the top dose activity, negative = inhibition, most hits filed as inhibitors. actives 0.39% (n = 280,000). P10636; also: nearly all actives have a fitted effect of over 55% in size
Target sequence (P10636 561-689 P618L limits assumed): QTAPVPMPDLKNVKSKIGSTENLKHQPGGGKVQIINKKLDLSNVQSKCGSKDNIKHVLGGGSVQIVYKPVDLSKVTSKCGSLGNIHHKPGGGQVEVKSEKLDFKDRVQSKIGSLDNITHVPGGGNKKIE
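Steps: dispense K18 P301L tau (15 uM plus 0.24 uM Alexa 594 tracer, final) in pH 7 sodium acetate; add compound; add heparin (20 uM final); incubate 6 hr, 37 C; add ThT (30 uM final); after 1 hr ambient, read FP.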
Tau fibril ThT: tau fibrillization inhibition (ThT binding); P10636; recombinant tau K18 P301L, heparin-induced fibrillization, ThT fluorescence; Potency, µM (series often up to 57.4 µM), for inactives: top-dose activity, negative = inhibition, most hits filed as inhibitors; actives 2.1% (n = 270,000); also: nearly all actives have a fitted effect of over 55% in size
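Fibril formation assay: tau K18 P301L at 15 uM with trace Alexa 594 label, heparin inducer 20 uM, pH 7 sodium acetate buffer, 37 C for 6 hr; endpoint ThT signal.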
RORgamma inh: ROR gamma (mouse) transcription inhibition; P51450; Drosophila S2 Gal4-RORgamma UAS-luciferase reporter, 20 h; actives 5.4% (n = 310,000); AID 2551; Potency, µM (top dose mostly 53.6 µM), for the others: at the top dose activity change, negative = inhibition, usual class: inhibitors; also: nearly all actives have a fitted effect of over 60% in size
Target sequence (P51450 whole entry, looked up, the tested form may be a part): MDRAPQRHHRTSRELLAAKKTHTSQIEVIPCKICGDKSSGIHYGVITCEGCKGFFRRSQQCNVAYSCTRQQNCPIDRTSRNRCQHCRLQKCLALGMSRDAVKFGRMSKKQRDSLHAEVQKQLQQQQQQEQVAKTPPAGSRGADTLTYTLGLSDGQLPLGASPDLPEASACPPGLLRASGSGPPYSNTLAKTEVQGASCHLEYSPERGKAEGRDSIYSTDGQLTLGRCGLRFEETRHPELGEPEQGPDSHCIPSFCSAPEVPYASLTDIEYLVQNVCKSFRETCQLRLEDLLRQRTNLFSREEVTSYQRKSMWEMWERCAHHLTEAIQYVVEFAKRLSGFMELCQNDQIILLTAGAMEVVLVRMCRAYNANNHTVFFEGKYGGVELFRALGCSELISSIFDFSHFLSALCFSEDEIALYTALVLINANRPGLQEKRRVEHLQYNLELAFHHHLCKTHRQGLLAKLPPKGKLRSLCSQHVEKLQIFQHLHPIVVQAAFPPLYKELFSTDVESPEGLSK
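Schneider cells (Drosophila), stable Gal4 DBD–ROR gamma + UAS-luc; 1 hr cmpd preincubation; Cu2+ induction 700 uM final; 20 hr ambient; luminescence.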
Tau fluor counter: counter-screen for tau fibril formation inhibitors; tau K18 P301L Alexa594 fluorescence, heparin fibrillization; Potency, µM (titrated, usually from 57.7 µM), for inactives: top-dose activity change, negative = decrease; actives 0.93% (n = 280,000); AID 1463; also: nearly all actives have a fitted effect of over 55% in size
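Human tau K18 P301L (15 uM unlabeled, 0.24 uM Alexa 594-labeled) in 100 mM sodium acetate pH 7 with 20 uM heparin, 6 hr at 37 C. ThT 30 uM added, 1 hr ambient; Alexa 594 FP and total fluorescence read at 555/632 nm.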
* = called active by the depositor; ? = inconclusive; . = no result given; [ ] = another dose, or the depositor's remark. This is a sample that favours compounds with a hit; in the whole collection about 7.3% have one here. Calls follow the shape of the dose curve; as a rule, active = well fitted curve in the direction sought with a large enough effect; inconclusive = small, poorly fitted or top-dose-only effect, or another doubt; inactive = no such curve, though single readings can be large; an effect the other way counts as inactive or inconclusive. % is scaled to controls: 0 for no effect and ±100 for the full control effect; potency is read from the fitted curve at half-maximal effect.

SMILES	Gal4-VP16 FLuc	Tau fibril FP	Tau fibril ThT	RORgamma inh	Tau fluor counter
O=C(NNc1cc(Br)c(O)c(Br)c1)c1ccccc1	-1%	16µM*	5µM*	?	?
COc1ccccc1CCNC(=O)Cc1c(C)c2c(O)cc(C)cc2oc1=O	.	?	6%	.	-11%
O=C(NNc1nc2c(F)cc(F)cc2s1)C1COc2ccccc2O1 (centres undefined)	-25%	0%	-8%	13µM*	-6%
CCCn1c(COc2ccccc2)nc2ccccc21	0%	.	.	13µM*	.
CCCN1C2CCCC1CC(NC(=S)Nc1cc(C)cc(C)c1)C2 (centres undefined)	15%	1%	-5%	-26%	-10%
O=C(CCCn1c(=S)[nH]c2cc3c(cc2c1=O)OCO3)N1CCN(c2ccc(F)cc2)CC1	?	3%	?	7.9µM*	?
Cc1cccc(NC(=O)Cn2c(=O)n(Cc3nc(-c4ccccc4)no3)c(=O)c3ccccc32)c1	.	?	?	.	-27%
O=[N+]([O-])c1ccc(O)c(/C=N/NC(=S)Nc2ccc(Cl)cc2Cl)c1	2.5µM*	13%	.	2.5µM*	?
COC(=O)c1cccc(NC(=S)N2CCN(c3ccccc3F)CC2)c1	2%	-8%	-14%	14µM*	-29%
COc1cccc(N=Nc2c(=O)[nH]n3c(=O)c4c([nH]c23)CCC4)c1	-3%	7%	7.1µM*	-10%	-21%
Cc1ccc(-c2nn(-c3ccccc3)cc2C(=O)Nc2ccc(C(=O)O)cc2)cc1	-10%	3%	11%	?	-10%
CN(CCNC(=O)CCNC(=O)Cn1ccc2ccccc2c1=O)Cc1ccccc1	-10%	22µM*	-13%	0%	16µM*[quencher]
Cc1ccc(-c2nc(SCC(=O)N(C)c3c(N)n(Cc4ccccc4)c(=O)[nH]c3=O)n[nH]2)cc1	-7%	.	.	15%	.
S=c1[nH]nc(-c2ccco2)n1/N=C/c1cccc(Cl)c1	-16%	-5%	-9%	14µM*	-11%
O=c1c(Oc2ccccc2F)coc2cc(OCc3cnn(-c4ccccc4)c3)ccc12	2%	-6%	-4%	-10%	1%
CCc1ccc(C(C(=O)NC2CCCCC2)N(C(=O)c2csnn2)C2CC2)cc1 (centres undefined)	-4%	.	.	0%	.
S=c1[nH]nc(-c2ccc3ccccc3n2)n1-c1cc(Cl)cc(Cl)c1	2.2µM*	6%	-7%	0.79µM*	-21%
COc1ccc(NC(=O)CSCc2cc(=O)c3cc(C)ccc3[nH]2)cc1	.	-2%	-5%	.	-8%
CC1=Nc2ccccc2/C1=C\c1nc(-c2ccc(C(F)(F)F)cc2)oc1O	3%	3%	13µM*	-19%	11µM*[quencher]
O=C(Nc1cccnc1Cl)c1ccc(S(=O)(=O)N2CCCCCC2)cc1	1%	8%	1%	1%	-11%
CC(C)Oc1ccc(C(=O)N2CCN(c3nc4c(F)cc(F)cc4s3)CC2)cc1	.	?	1%	.	0%
COc1ccc(C2CC(=O)N(Cc3ccc(F)cc3)c3ccccc3S2)cc1OC (centres undefined)	.	1%	-15%	.	-12%
CCN(CC)c1ccc(/C=N/NC(=S)NCc2ccco2)cc1	3.2µM*	?	?	1.8µM*	?
O=c1[nH]c(=S)[nH]c2sc3c(c12)CCCCCC3	?	.	.	14µM*	.
CCN1C(=NCC(C)C)N[C@@H](c2ccccc2)[C@H](C(=O)OC)[C@H]1C	-4%	.	.	-2%	.
SMILES	Gal4-VP16 FLuc	Tau fibril FP	Tau fibril ThT	RORgamma inh	Tau fluor counter
O=C(N/N=C1/CCSC1)c1cc(Br)ccc1O	-11%[10 µM]	-2%	?	7.9µM*	-18%
Cc1nc(SCC(=O)Nc2ccccc2)c2oc3ccccc3c2n1	-8%	-6%	-19%	11%	-12%
Cc1ccc2c(C)nc(SC(C(=O)c3ccccc3)c3ccccc3)nc2c1 (centres undefined)	20µM*	-6%	-7%	?	-20%
Cc1ccc2nc(CN3CCN(S(=O)(=O)c4ccc(F)cc4)CC3)oc2c1	.	5%	-1%	.	-9%
C/C(=N\NC(=O)Cc1ccccc1)c1ccc(Br)s1	2%	.	.	-18%	.
COCCN(C(=S)Nc1c(C)cc(C)cc1C)C(C)c1cccs1 (centres undefined)	2%	2%	-14%	10µM*	-15%
COC(=O)[C@@]1(Cc2ccccc2)[C@H]2c3cc(C(=O)N(C)C)n(Cc4ccccn4)c3C[C@H]2CN1C(=O)c1ccccc1	11%	-14%	-13%	-30%	-18%
O=[N+]([O-])c1c(NCCCO)cc(Sc2nc3ccccc3s2)c2nonc12	1%	-21%	2.2µM*	16%	?
CC(C)OC(=O)[C@@H]1CC[C@H](C)[C@@H](CCC[C@@H]2C[C@@H](O)C[C@H](CC#N)O2)O1	7%	?	-4%	-4%	-6%
COc1cccc(Cn2c(=O)n(Cc3ccco3)c(=O)c3oc4ccccc4c32)c1	.	-7%	3%	.	-11%
CCC(NC(=S)NC1CCCCC1)c1ccccc1 (centres undefined)	7.1µM*	.	.	3.2µM*	.
Cc1cc(Cl)ccc1OCc1n[nH]c(=S)n1C1CCCCC1	2.5µM*	0%	?	0.79µM*	?
COc1ccc(-c2nnc(NC(=O)C(C)C)o2)cc1	?	3%	-9%	11µM*	-6%
COc1ccc(-c2nc(CN3CCCCC3c3nccn3C)c(C)o2)c(C)c1C (centres undefined)	?	-2%	-18%	4.5µM*	1%
O=[N+]([O-])c1ccc(N=Nc2ccc(O)cc2O)cc1	0.63µM*	-13%	2.5µM*	?	14µM*[quencher]
Cc1ccc(C)c(N2CCN(C3(c4ccccc4)C(=O)c4ccccc4C3=O)CC2)c1	.	-12%	-6%	.	-15%
CNc1ncncc1-c1ccccc1CN(C)C	2%	.	.	2%	.
CC(/C=C1\SC(=S)N(NS(=O)(=O)c2ccc(C)cc2)C1=O)=C\c1ccccc1	-1%	?	11µM*	13%	-15%
O=C(Nc1ccon1)C(Sc1ccccc1)c1ccccc1 (centres undefined)	10%	-4%	2%	?	-12%
Clc1ccc(-c2nnc(CSc3nnc(-c4cccs4)n3Cc3ccccc3)o2)cc1	18µM*	-2%	-10%	?	-15%
CCc1ccc(-n2c(C)cc(/C=N/NC(=O)c3ccncc3)c2C)cc1	20µM*	9%	-14%	7.1µM*	-13%
COc1cc(OC)cc(C(=O)N/N=C/c2ccc(OC)c(COc3ccc(F)cc3)c2)c1	?	?	0%	4µM*	?
Cc1ccc2nc(-c3ccc(NC(=O)Cc4ccccc4)cc3)sc2c1	.	-7%	14%	.	2%
Nc1cc2nc[nH]c2cc1N	28%	?	22µM*	?	?
